Results on 6 compounds are retold here after PubChem BioAssay (EPA / NIEHS).

A word on the AC50: it is the midpoint of the concentration-response curve, whichever way the signal moves.

The nature of assay [1]: ATG_NFI_CIS: Attagene CIS-FACTORIAL HepG2 Assay for human Nuclear Factor I (NFI) (AID 2282989). The settings on record: HepG2 cis-regulatory reporter, NFI response element transcription; actives raise or lower the signal. A digest of the protocol:
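HepG2 cells transiently transfected with cis-element-driven multiplexed reporter transcription units, dosed for 24 h. Reporter mRNA quantified by RT-PCR, fluorescent labelling, HpaI digestion and capillary electrophoresis; bidirectional fit versus DMSO baseline.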

The target of assay [2] is Myc proto-oncogene protein (Homo sapiens) (UniProt P01106). Nature of the assay: ATG_Myc_CIS: Attagene CIS-FACTORIAL HepG2 Assay for human Myelocytomatosis (Myc) Proto-Oncogene Transcription Factor (AID 2282990). The conditions noted are these: HepG2, Attagene cis-reporter transcription factor activity; actives raise or lower the signal. A digest of the protocol:
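HepG2, transient MRTU transfection (cis promoters, endogenous TFs); 24 h dosing; TriZol RNA → oligo(dT) RT → PCR → 6-FAM primer extension → HpaI cut → CE. Bidirectional fit vs DMSO.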

A short description of assay [3]: ATG_NRF2_ARE_CIS: Attagene CIS-FACTORIAL HepG2 Assay for human Nuclear Factor Erythroid 2 Related Factor 2 (NFR2) response to Antioxidant Response Elements (ARE) (AID 2282992). The settings on record: HepG2 Attagene ARE/NRF2 reporter, transcription factor activity; actives raise or lower the signal. The method in brief:
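Endogenous transcription factor activity read out as reporter transcript levels (RT-PCR plus capillary electrophoresis, fluorescence) in transiently transfected HepG2 cells. Measured at 24 h after dosing; gain or loss of signal fitted versus DMSO.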

Assay [4] can be described thus: ATG_Oct_MLP_CIS: Attagene CIS-FACTORIAL HepG2 Assay for human Octamer-Binding Transcription Factor (Oct) (AID 2282993). The conditions noted are these: HepG2 Attagene cis-factorial Oct reporter, mRNA; actives raise or lower the signal. A digest of the protocol: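 HepG2 cells transiently transfected with cis-promoter-driven multiplexed reporter transcription units, dosed for 24 h. Reporter mRNA quantified by RT-PCR, fluorescent labelling, HpaI digestion and capillary electrophoresis; bidirectional fits versus DMSO baseline.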

The target of assay [5] is Cellular tumor antigen p53 (Homo sapiens) (UniProt P04637). Put plainly: ATG_p53_CIS: Attagene CIS-FACTORIAL HepG2 Assay for human p53 Transcription Factor (AID 2282994). The settings on record: HepG2 p53 cis-element reporter, Attagene mRNA; actives raise or lower the signal. The method in brief: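 Endogenous p53 activity read in transiently transfected HepG2 from a cis-element-driven reporter transcript after 24 h exposure. RNA reverse-transcribed, PCR-amplified, fluorescently labelled and sized by capillary electrophoresis; gain or loss fitted against DMSO baseline.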
Chain of Cellular tumor antigen p53 (Homo sapiens) (P04637 whole entry, looked up): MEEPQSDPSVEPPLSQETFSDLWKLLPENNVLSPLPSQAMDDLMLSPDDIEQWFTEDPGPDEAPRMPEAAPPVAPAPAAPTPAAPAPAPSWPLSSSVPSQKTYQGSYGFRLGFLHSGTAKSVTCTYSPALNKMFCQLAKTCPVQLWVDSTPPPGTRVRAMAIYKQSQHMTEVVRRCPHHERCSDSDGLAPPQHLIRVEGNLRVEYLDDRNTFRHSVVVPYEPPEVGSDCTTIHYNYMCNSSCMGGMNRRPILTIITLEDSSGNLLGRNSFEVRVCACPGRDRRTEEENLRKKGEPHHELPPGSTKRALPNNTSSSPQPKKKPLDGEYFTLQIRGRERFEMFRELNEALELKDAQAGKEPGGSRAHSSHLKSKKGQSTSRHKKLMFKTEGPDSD

Assay [6] in a line: BSK_3C_TissueFactor: BioMAP Diversity Plus: 3C Assay for Tissue Factor Biomarker Activity (AID 2282997). The settings on record: BioMAP 3C HUVEC, tissue factor biomarker readout; actives raise or lower the signal. A digest of the protocol:
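In this endothelial system, HUVEC are treated for 24 h and Tissue Factor is assessed by ELISA, normalised to DMSO.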

A short description of assay [7]: BSK_3C_uPAR: BioMAP Diversity Plus: 3C Assay for Urokinase-type plasminogen activator receptor (uPAR) Biomarker Activity (AID 2282998). The settings on record: BioMAP 3C HUVEC, uPAR biomarker ELISA; actives raise or lower the signal. The method in brief:
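Human umbilical vein endothelial primary cells were exposed to test chemical for 24 h. Cell-surface uPAR was then quantified by ELISA, and responses were fitted bidirectionally against DMSO as negative control and baseline.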
A general note: ELISA stands for enzyme-linked immunosorbent assay.

Assay [8] in a line: BSK_3C_VCAM1: BioMAP Diversity Plus: 3C Assay for Vascular cell adhesion molecule 1 (VCAM1) Biomarker Activity (AID 2282999). The settings on record: BioMAP 3C HUVEC, VCAM1 ELISA, cytokine-stimulated; actives raise or lower the signal. A digest of the protocol: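 Activity fitted in both directions relative to DMSO, with ELISA measurement of the surface marker on primary HUVEC (3C) at 24 h post-treatment; parallel SRB staining (0.1% SRB, TCA-fixed, 560 nm) flagged overt cytotoxicity.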

Assay [9] can be described thus: BSK_4H_Eotaxin3: BioMAP Diversity Plus: 4H Assay for Eotaxin 3 Biomarker Activity (AID 2283000).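 As to outcome: CCL26 protein level quantified by ELISA in parallel with SRB cytotoxicity check.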 The settings on record: primary human endothelial cells (HUVEC); actives raise or lower the signal. The method in brief: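 ELISA quantitation of CCL26 (Eotaxin-3) protein from chemically dosed human vascular endothelial cells at 24 h; increases and decreases both scored relative to DMSO-treated baseline.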

The target in assay [10] is human Peroxisome Proliferator-activated Receptor delta (PPARd), PPARD (gene 5467) (UniProt Q03181). Nature of the assay: ATG_PPARd_TRANS: Attagene TRANS-FACTORIAL HepG2 Assay for human Peroxisome Proliferator-activated Receptor delta (PPARd) (AID 2283002; active = hit-call score of the fitted dose curve at least 0.9, where 1 is the maximum). A digest of the protocol:
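Transient HepG2 transfection (multiple GAL4-UAS RTUs, chimeric receptor-Gal4); 24 h dosing; total RNA → oligo(dT) RT → PCR → 6-FAM primer extension → HpaI cut → CE. Positive direction vs DMSO.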

Read-out in assay [11]: Intercellular Adhesion Molecule 1 (ICAM1), ICAM1 (gene 3383)
Put plainly: BSK_3C_ICAM1: BioMAP Diversity Plus: 3C Assay for Intercellular Adhesion Molecule 1 (ICAM1) Biomarker Activity (AID 2283003). The settings on record: primary human endothelial cells (HUVEC); actives raise or lower the signal. The method in brief: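 ELISA readout of ICAM1 in human umbilical vein endothelial cells in the 3C system, taken 24 h post-dose. Gain or loss of signal versus DMSO was fitted in both directions, with SRB total-protein staining run in parallel.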

Assay [12] concerns the target human Retinoic Acid Receptor beta (RARb), RARB (gene 5915) (UniProt P10826). Put plainly: ATG_RARb_TRANS: Attagene TRANS-FACTORIAL HepG2 Assay for human Retinoic Acid Receptor beta (AID 2283004; active = hit-call score of the fitted dose curve at least 0.9, where 1 is the maximum). A digest of the protocol: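 Fluorescent capillary-electrophoresis detection of GAL4-UAS reporter mRNA defines the endpoint, with induction over DMSO-treated wells scored as activity. Transiently transfected human hepatoma HepG2 cells expressing exogenous NR–Gal4 proteins are exposed to test chemicals for 24 h.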

The nature of assay [13]: BSK_3C_Proliferation: Cell Proliferation Assessment in the BioMAP Diversity Plus: 3C Assay (AID 2283006).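 As to AC50: potency may reflect either rise or fall in cell number versus DMSO.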 The settings on record: primary human endothelial cells (HUVEC). A digest of the protocol: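 Proliferation as total protein: sulforhodamine B (0.1%) stain of TCA-fixed subconfluent human umbilical vein endothelial cells, absorbance 560 nm, 48 h after dosing. Activity fitted in both directions against DMSO baseline.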

Assay [14] has as its target Nuclear receptor subfamily 1 group I member 2 (Homo sapiens) (UniProt O75469). Nature of the assay: ATG_PXR_TRANS: Attagene TRANS-FACTORIAL HepG2 Assay for human Pregnane X Receptor (PXR) (AID 2283008; active = hit-call score of the fitted dose curve at least 0.9, where 1 is the maximum). The method in brief: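 Transactivation by exogenous PXR–GAL4 fusion measured as reporter transcript induction after 24 h compound treatment of transfected human HepG2 cells. Read-out via RT-PCR and capillary electrophoresis of labelled fragments, fitted upward relative to DMSO.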

Assay [15] concerns the target human Retinoic Acid Receptor gamma (RARg), RARG (gene 5916) (UniProt P13631). Put plainly: ATG_RARg_TRANS: Attagene TRANS-FACTORIAL HepG2 Assay for human Retinoic Acid Receptor gamma (RARg) (AID 2283009; active = hit-call score of the fitted dose curve at least 0.9, where 1 is the maximum;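 as to AC50: AC50 is for reporter induction above DMSO meaning RARg activation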). The method in brief:
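Transactivation of exogenous RARg-Gal4 fusion measured as reporter transcript induction after 24 h in transfected HepG2 cells. RNA reverse-transcribed, amplified, fluorescently labeled and resolved by capillary electrophoresis; increase relative to DMSO.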

Assay [16] is described as follows: ATG_NF_kB_CIS: Attagene CIS-FACTORIAL HepG2 Assay for human Nuclear Factor Kappa B (NF-kB) (AID 2282991). The settings on record: HepG2 Attagene cis-factorial NF-kB reporter mRNA; actives raise or lower the signal. The method in brief: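 Multiplexed cis-reporter assay in transiently transfected HepG2. 24 h treatment; RNA isolated, RT-PCR, labelled fragments resolved by CE. DMSO baseline.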

Assay [17] deals with human Peroxisome Proliferator-activated Receptor alpha (PPARa), PPARA (gene 5465) (UniProt Q07869). Nature of the assay: ATG_PPARa_TRANS: Attagene TRANS-FACTORIAL HepG2 Assay for human Peroxisome Proliferator-activated Receptor alpha (PPARa) (AID 2283001; active = hit-call score of the fitted dose curve at least 0.9, where 1 is the maximum). The method in brief:
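Reporter transcripts quantified by RT-PCR plus capillary electrophoresis after 24 h treatment, fitted upward relative to DMSO. Cells: human HepG2 transiently carrying multiple GAL4-UAS reporter units driven by NR-Gal4 chimeras.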

In assay [18] the target is Retinoic acid receptor alpha (Homo sapiens) (UniProt P10276). Nature of the assay: ATG_RARa_TRANS: Attagene TRANS-FACTORIAL HepG2 Assay for human Retinoic Acid Receptor alpha (RARa) (AID 2283005; active = hit-call score of the fitted dose curve at least 0.9, where 1 is the maximum;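 as to AC50: potency for increased reporter signal meaning RARa activation over DMSO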). The method in brief: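 Reporter transcripts, measured by RT-PCR with fluorescent labeling and capillary electrophoresis after 24 h dosing, reflect activity of an exogenous human RARa–GAL4 fusion in transiently transfected HepG2. Fitted for increase relative to DMSO.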
Chain of Retinoic acid receptor alpha (Homo sapiens) (P10276 whole entry, looked up, the tested form may be a part): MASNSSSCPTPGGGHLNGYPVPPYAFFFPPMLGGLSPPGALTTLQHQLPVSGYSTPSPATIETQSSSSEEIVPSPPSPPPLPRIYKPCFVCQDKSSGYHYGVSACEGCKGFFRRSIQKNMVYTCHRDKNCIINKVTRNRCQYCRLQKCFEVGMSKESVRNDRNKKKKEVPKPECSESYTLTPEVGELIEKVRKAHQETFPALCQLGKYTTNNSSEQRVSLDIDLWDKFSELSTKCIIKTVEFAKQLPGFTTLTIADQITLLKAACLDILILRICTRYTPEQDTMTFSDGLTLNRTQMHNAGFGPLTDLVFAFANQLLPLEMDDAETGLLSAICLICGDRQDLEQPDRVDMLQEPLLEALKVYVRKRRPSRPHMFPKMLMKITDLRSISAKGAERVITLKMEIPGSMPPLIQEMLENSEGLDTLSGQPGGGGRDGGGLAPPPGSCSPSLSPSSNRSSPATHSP

Assay [19] addresses human RAR-related Orphan Receptor beta (RORb), RORB (gene 6096) (UniProt Q92753). Put plainly: ATG_RORb_TRANS: Attagene TRANS-FACTORIAL HepG2 Assay for human RAR-related Orphan Receptor beta (RORb) (AID 2283010; active = hit-call score of the fitted dose curve at least 0.9, where 1 is the maximum). The method in brief:
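Read-out is reporter mRNA induction, quantified by RT-PCR with fluorescent capillary electrophoresis, 24 h post-dose in transiently transfected HepG2 expressing exogenous NR-Gal4 chimera. Activity fitted upward versus DMSO.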

Several values for one entry are separate records, joined by “and”; a condition that tells them apart may be missing. Equal values may be shown once. Records with an inconclusive call do not appear. Where a structure was tested more than once in an assay, its records may differ in their call. Activity calls are given as the source filed them. The calls were made as follows, unless noted: active = hit-call score of the fitted dose curve at least 0.9, where 1 is the maximum; inactive = score below 0.9.

Chain of human Peroxisome Proliferator-activated Receptor alpha (PPARa), PPARA (gene 5465) (Q07869 whole entry, looked up, the tested form may be a part): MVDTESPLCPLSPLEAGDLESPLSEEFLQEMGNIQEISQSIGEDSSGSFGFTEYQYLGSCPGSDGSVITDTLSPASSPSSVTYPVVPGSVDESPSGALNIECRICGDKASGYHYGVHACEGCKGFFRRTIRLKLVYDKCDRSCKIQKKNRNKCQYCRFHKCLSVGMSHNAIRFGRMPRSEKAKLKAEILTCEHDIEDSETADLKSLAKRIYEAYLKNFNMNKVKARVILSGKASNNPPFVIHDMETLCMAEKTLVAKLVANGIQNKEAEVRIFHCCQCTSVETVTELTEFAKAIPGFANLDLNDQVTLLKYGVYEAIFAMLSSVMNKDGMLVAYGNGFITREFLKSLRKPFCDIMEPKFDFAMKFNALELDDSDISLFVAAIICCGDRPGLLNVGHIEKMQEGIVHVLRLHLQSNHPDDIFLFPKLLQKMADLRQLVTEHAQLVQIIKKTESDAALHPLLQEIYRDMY
Chain of human RAR-related Orphan Receptor beta (RORb), RORB (gene 6096) (Q92753 whole entry, looked up, the tested form may be a part): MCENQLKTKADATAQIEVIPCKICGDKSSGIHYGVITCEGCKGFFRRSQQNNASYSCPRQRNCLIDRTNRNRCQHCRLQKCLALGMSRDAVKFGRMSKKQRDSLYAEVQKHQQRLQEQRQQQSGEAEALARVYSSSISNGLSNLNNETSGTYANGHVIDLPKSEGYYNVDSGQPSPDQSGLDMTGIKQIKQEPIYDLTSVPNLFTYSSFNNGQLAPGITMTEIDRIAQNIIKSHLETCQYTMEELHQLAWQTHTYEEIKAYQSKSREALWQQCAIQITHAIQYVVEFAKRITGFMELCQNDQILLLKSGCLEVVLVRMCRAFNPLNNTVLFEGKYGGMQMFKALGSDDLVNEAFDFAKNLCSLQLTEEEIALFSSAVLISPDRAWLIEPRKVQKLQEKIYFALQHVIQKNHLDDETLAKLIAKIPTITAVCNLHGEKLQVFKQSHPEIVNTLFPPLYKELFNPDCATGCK
Chain of human Retinoic Acid Receptor gamma (RARg), RARG (gene 5916) (P13631 whole entry, looked up, the tested form may be a part): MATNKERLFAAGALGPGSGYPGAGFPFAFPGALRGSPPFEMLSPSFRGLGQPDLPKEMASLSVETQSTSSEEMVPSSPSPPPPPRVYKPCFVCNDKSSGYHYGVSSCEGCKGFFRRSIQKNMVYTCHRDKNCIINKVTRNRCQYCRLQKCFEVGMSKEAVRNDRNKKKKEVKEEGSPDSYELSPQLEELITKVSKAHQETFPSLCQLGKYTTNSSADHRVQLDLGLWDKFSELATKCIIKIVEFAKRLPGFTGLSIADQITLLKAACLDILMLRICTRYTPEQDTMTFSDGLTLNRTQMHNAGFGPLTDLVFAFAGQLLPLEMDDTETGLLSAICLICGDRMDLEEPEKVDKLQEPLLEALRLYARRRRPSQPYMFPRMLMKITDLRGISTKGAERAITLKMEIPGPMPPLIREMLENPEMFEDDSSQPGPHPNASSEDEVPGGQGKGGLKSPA
Chain of human Retinoic Acid Receptor beta (RARb), RARB (gene 5915) (P10826 whole entry, looked up, the tested form may be a part): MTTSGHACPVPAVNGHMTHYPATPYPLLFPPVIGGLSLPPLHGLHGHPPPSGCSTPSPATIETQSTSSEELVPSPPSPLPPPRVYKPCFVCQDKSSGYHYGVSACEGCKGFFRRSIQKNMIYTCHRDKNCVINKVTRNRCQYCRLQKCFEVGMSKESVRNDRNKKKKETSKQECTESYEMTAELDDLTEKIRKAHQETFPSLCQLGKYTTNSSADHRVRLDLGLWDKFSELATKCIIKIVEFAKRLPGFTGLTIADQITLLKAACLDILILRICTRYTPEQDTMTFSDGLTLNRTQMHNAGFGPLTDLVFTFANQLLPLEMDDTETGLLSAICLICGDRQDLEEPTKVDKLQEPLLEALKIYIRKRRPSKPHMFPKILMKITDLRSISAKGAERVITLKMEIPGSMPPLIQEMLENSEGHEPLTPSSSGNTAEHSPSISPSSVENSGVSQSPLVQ
Chain of Nuclear receptor subfamily 1 group I member 2 (Homo sapiens) (O75469 whole entry, looked up, the tested form may be a part): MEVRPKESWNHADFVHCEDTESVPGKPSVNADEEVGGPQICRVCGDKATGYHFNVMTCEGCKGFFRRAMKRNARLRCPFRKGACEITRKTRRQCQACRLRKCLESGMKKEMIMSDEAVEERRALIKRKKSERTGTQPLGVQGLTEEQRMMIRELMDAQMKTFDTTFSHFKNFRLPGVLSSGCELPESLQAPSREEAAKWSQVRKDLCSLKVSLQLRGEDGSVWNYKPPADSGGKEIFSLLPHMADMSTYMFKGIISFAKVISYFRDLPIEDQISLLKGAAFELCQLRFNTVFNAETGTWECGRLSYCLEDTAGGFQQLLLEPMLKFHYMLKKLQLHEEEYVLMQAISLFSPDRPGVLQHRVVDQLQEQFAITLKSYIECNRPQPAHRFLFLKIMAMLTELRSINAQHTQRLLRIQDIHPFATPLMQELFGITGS
Chain of human Peroxisome Proliferator-activated Receptor delta (PPARd), PPARD (gene 5467) (Q03181 whole entry, looked up, the tested form may be a part): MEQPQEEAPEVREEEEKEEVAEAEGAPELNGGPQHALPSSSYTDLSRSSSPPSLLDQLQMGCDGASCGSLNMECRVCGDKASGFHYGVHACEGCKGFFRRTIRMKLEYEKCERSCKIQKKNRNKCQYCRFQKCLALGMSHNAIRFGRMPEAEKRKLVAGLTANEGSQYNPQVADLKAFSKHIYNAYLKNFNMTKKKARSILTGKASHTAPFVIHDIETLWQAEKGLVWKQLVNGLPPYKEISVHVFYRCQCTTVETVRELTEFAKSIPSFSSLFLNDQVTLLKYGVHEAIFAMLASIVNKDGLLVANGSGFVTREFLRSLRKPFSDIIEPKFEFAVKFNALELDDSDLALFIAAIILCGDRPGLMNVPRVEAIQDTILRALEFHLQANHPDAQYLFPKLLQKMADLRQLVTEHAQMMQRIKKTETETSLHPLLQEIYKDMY
Chain of Myc proto-oncogene protein (Homo sapiens) (P01106 whole entry, looked up): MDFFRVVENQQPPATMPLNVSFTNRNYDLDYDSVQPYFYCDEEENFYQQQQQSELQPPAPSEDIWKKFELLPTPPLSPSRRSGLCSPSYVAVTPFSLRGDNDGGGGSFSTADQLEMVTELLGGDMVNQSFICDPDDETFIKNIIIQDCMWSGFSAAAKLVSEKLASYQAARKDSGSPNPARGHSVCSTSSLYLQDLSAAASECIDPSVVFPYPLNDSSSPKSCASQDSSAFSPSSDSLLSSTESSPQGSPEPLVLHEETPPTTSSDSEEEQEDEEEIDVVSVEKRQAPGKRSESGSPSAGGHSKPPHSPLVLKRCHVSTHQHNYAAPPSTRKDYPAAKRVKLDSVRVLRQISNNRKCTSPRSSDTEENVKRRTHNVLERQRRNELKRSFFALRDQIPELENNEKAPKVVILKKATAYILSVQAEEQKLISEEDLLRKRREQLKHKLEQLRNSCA

As for `CC(C)(C)C(O)/C(=C\c1ccc(Cl)cc1Cl)n1cncn1` (stereo unspecified), the call in assay [1], in [2], in assay [3], in [4], in assay [5] and in assay [10] was inactive. For the same compound, the result in assay [11], in assay [12], in [14] and in assay [15] was inactive. The AC50 is 36.7 µM (active) in [6]; 29.4 µM (active) in assay [7]; 25.3 µM (active) in assay [8]; 30.4 µM (active) in assay [9]; 26.3 µM (active) in [13].
Regarding `CCS(=O)(=O)c1cccnc1S(=O)(=O)NC(=O)Nc1nc(OC)cc(OC)n1`, the outcome in assay [1], in [16], in [4], in assay [5], in assay [6] and in [7] was inactive. For the same compound, the result in assay [8], in assay [9], in assay [17], in assay [10], in assay [11] and in assay [18] was inactive. The outcome in assay [13], in assay [14], in assay [15] and in assay [19] was inactive. Also, the AC50 in assay [3] is 17.6 µM (active) and 19.1 µM (active).
Consider `COC(=O)c1ccccc1S(=O)(=O)NC(=O)Nc1nc(C)nc(OC)n1`, for which the result in assay [1], in assay [2], in assay [3], in assay [4], in assay [5] and in assay [6] was inactive. In addition, the outcome in assay [7], in [8], in [9], in assay [17], in [11] and in [12] was inactive. In addition, the outcome in assay [18], in assay [13], in [14] and in assay [15] was inactive. Moreover, the AC50 in assay [3] was 31.3 µM (active); in assay [4] it was 36 µM (active).
As to `OCCOc1ccccc1`, the result in assay [1], in assay [2], in [3], in [4], in assay [5] and in assay [6] was inactive. Moreover, the result in [7], in assay [8], in [9], in assay [17], in [11] and in assay [18] was inactive. The result in assay [13], in [14], in assay [15] and in [19] was inactive.
For the compound `CC(C)OC(=O)Nc1cccc(Cl)c1`, the call in assay [1], in assay [2], in assay [16], in [5], in assay [6] and in assay [7] was inactive. Also, the outcome in assay [8], in assay [9], in assay [17], in assay [10], in assay [11] and in assay [12] was inactive. Moreover, the compound was called inactive in assay [18], in assay [13] and in [19]. Further, the figures for the concentration at half-maximal activity (AC50) in assay [3], in assay [4] and in assay [14] were 21 µM (active), 39.4 µM (active) and 65.4 µM (active), respectively.
Turning to `ClC1C(Cl)C(Cl)C(Cl)C(Cl)C1Cl` (stereo unspecified), the compound was classed as inactive in assay [1], in assay [16], in [3], in assay [4], in assay [5] and in assay [6]. Also, the outcome in [7], in assay [8], in assay [9], in assay [17], in assay [10] and in assay [11] was inactive. The outcome in assay [12], in assay [18], in assay [13], in assay [15] and in assay [19] was inactive. Besides, the AC50 in assay [3] was 33.2 µM (active) and 26.2 µM (active); in [4], 10.1 µM (active) and 100 µM (active); in [5] it was 150 µM (active) and 77.6 µM (active); in [7], 28.4 µM (active); in assay [8] it was 30.1 µM (active); in [9], 32.5 µM (active). In addition, the half-maximal activity concentration (AC50) in assay [11] is 28 µM (active); in assay [18], 20.6 µM (active) and 6.26 µM (active) and 37.2 µM (active); in [13], 29.2 µM (active) and 28 µM (active); in assay [15], 6.81 µM (active) and 8.7 µM (active).
